Publication PMC7862700, “An all-to-all approach to the identification of sequence-specific readers for epigenetic DNA modifications on cytosine”

How the values were obtained:
Experiment in all cases: DAPPL (digital affinity profiling via proximity ligation, sequencing); 10 mM Tris-HCl pH 7.5, 50 mM NaCl, 1 mM DTT, 4% glycerol, room temperature, 30 min; GST-TFs on glutathione beads, 16-mer random dsDNA library, 0.1% formaldehyde crosslink after washing; high values mean tight binding
Settings in all cases: protein: recombinant; tags: N-terminal GST; dsDNA, one strand shown
FLI1 = target: T1, FLI1 (Homo sapiens, UniProt Q01543 1-452)
T1 sequence: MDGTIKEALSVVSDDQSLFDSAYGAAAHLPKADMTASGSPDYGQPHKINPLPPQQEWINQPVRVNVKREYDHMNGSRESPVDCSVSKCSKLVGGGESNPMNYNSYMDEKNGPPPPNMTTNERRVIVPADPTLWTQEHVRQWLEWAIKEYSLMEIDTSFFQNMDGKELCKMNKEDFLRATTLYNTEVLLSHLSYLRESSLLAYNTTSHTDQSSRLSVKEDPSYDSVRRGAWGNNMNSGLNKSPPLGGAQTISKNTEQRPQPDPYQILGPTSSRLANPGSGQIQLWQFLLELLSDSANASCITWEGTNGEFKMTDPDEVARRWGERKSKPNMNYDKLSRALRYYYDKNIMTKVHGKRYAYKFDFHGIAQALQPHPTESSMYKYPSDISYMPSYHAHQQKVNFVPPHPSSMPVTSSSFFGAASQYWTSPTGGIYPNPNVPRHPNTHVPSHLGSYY
Summary of the method: (§1)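 Beads coated with glutathione captured GST-fused human transcription factors that had been expressed in yeast, and the factors were then given DNA barcodes and pooled with a tag-only sample. The pools were incubated with 200 nmole of a random double-stranded 16-mer DNA library in Tris/NaCl/DTT/glycerol buffer for 30 min at room temperature, washed, crosslinked with 0.1% formaldehyde and proximity-ligated with BsaI/T4 ligase at 37 °C for 1 h. PCR amplification and Illumina NextSeq500 sequencing came last. Binding signal is each hexamer's read frequency for a factor divided by its frequency for the tag-only sample.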

ELK1 = target: T2, ELK1 (Homo sapiens, UniProt P19419 1-428)
T2 sequence: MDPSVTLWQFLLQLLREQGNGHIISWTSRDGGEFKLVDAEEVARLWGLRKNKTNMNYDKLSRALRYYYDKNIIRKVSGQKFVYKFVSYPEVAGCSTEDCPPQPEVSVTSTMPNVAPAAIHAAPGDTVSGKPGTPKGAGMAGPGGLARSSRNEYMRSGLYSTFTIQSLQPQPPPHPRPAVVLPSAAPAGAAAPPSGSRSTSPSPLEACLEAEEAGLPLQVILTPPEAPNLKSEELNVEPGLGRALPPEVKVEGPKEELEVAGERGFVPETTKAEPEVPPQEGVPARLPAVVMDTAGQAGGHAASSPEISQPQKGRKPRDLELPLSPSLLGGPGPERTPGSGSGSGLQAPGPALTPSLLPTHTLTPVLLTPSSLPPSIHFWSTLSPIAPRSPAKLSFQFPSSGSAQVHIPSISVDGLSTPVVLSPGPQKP
Summary of the method: as §1

GABPA = target: T3, GABPA (Homo sapiens, UniProt Q06546 1-454)
T3 sequence: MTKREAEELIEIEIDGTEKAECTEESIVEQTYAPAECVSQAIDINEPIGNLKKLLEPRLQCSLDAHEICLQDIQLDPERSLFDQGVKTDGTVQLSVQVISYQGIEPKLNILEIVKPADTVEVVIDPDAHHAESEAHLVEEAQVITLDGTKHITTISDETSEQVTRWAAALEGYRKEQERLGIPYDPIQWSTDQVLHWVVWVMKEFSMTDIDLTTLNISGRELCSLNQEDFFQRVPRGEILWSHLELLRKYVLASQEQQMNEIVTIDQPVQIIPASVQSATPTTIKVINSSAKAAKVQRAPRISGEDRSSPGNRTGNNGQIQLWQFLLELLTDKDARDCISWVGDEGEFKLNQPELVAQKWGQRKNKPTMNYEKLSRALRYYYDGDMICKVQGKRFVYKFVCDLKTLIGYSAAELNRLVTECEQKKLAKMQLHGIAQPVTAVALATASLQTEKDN
Summary of the method: as §1

ERG = target: T4, ERG (Homo sapiens, UniProt P11308 1-479)
T4 sequence: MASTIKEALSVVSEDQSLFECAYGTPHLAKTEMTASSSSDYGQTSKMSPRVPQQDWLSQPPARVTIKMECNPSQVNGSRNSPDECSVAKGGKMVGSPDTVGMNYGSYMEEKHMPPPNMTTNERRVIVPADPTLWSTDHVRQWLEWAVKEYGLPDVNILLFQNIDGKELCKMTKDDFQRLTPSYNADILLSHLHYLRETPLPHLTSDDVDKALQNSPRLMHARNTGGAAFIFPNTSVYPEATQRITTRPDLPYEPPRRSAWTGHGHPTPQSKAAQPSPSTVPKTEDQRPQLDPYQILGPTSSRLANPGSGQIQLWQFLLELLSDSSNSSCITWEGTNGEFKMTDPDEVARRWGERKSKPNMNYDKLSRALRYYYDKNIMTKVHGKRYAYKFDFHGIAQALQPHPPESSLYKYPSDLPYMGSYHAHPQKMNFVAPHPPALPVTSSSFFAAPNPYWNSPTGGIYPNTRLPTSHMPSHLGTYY
Summary of the method: as §1

ELF1 = ELF1 (Homo sapiens, UniProt P32519 1-619)
Sequence of ELF1 (P32519 whole entry): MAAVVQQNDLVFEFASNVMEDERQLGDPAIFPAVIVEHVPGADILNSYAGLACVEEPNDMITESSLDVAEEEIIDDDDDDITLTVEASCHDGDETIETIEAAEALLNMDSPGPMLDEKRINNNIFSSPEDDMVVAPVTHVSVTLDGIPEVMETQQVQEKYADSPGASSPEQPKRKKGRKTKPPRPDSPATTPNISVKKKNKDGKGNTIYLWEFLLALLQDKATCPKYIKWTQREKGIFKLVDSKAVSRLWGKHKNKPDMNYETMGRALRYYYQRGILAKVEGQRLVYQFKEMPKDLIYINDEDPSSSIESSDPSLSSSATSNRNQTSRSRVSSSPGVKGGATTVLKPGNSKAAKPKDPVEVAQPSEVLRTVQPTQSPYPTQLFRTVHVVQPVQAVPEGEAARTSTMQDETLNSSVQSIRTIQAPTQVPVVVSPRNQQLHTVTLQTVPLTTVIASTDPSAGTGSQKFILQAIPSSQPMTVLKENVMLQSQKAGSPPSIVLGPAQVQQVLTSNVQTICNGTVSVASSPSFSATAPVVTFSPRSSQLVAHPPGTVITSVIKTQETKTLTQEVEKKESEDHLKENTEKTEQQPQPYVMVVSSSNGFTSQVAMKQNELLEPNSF
Summary of the method: as §1

EHF = target: T5, EHF (Homo sapiens, UniProt Q9NZC4 1-300)
T5 sequence: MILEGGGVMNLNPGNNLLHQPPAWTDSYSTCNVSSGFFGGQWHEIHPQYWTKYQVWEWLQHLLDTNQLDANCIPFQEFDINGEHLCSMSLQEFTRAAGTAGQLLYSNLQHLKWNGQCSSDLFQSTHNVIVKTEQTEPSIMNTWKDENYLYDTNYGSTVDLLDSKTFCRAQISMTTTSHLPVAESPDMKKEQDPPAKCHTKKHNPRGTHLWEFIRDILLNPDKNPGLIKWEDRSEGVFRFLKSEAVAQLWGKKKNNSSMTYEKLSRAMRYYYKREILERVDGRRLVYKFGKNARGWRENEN
Summary of the method: as §1

SPI1 = SPI1 (Homo sapiens, UniProt P17947 1-270)
Summary of the method: as §1

SPIB = SPIB (Homo sapiens, UniProt Q01892 1-262)
Sequence of SPIB (Q01892 whole entry): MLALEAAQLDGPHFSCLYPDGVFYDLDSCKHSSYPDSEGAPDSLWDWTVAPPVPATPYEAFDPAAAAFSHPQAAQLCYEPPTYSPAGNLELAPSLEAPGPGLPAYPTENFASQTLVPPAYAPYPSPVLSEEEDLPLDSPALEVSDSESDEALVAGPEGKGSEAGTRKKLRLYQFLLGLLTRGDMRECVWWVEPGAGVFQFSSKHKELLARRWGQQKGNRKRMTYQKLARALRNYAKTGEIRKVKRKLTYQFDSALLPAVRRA
Summary of the method: as §1

ELK3 = target: T6, ELK3 (Homo sapiens, UniProt P41970 1-407)
T6 sequence: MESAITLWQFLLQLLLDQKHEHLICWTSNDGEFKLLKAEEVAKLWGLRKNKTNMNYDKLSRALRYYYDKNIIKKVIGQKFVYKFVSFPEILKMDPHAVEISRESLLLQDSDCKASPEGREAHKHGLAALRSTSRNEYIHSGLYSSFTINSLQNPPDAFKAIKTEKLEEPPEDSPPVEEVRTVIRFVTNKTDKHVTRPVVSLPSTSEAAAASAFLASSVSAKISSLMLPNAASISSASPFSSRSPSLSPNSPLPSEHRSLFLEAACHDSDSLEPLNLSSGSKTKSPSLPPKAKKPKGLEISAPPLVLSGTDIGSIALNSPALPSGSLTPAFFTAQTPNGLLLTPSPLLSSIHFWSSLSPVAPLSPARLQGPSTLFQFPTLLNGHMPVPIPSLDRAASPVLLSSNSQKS
Summary of the method: as §1

FEV = target: T7, FEV (Homo sapiens, UniProt Q99581 1-238)
T7 sequence: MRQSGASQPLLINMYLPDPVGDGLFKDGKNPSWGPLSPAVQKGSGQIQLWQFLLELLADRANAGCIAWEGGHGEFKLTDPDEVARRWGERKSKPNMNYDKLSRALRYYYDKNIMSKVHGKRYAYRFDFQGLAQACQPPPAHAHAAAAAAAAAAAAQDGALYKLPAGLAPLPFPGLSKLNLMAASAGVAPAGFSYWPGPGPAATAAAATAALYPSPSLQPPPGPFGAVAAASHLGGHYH
Summary of the method: as §1

ETV5 = ETV5 (Homo sapiens, UniProt P41161 1-510)
Sequence of ETV5 (P41161 whole entry): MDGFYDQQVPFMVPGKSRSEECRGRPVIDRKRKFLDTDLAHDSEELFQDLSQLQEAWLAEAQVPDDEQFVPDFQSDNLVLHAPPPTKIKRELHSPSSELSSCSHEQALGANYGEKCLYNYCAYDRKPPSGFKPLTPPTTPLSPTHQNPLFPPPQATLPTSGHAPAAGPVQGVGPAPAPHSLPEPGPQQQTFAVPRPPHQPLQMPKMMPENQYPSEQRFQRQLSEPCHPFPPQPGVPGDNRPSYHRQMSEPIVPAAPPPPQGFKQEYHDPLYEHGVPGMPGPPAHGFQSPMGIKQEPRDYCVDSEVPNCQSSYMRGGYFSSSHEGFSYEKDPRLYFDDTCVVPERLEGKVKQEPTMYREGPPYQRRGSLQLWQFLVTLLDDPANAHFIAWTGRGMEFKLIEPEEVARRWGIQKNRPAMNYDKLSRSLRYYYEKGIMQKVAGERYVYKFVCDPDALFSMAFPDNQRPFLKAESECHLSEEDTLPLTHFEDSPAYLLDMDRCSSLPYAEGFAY
Summary of the method: as §1

SPIC = target: T8, SPIC (Homo sapiens, UniProt Q8N5J4 1-248)
T8 sequence: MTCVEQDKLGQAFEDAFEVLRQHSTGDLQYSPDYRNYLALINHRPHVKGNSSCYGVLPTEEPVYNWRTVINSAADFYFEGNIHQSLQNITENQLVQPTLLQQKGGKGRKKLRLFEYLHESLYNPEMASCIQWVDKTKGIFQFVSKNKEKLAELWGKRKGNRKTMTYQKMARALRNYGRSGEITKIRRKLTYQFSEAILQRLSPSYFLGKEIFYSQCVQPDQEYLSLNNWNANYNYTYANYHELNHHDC
Summary of the method: as §1

ELF4 = ELF4 (Homo sapiens, UniProt Q99607 1-663)
Sequence of ELF4 (Q99607 whole entry): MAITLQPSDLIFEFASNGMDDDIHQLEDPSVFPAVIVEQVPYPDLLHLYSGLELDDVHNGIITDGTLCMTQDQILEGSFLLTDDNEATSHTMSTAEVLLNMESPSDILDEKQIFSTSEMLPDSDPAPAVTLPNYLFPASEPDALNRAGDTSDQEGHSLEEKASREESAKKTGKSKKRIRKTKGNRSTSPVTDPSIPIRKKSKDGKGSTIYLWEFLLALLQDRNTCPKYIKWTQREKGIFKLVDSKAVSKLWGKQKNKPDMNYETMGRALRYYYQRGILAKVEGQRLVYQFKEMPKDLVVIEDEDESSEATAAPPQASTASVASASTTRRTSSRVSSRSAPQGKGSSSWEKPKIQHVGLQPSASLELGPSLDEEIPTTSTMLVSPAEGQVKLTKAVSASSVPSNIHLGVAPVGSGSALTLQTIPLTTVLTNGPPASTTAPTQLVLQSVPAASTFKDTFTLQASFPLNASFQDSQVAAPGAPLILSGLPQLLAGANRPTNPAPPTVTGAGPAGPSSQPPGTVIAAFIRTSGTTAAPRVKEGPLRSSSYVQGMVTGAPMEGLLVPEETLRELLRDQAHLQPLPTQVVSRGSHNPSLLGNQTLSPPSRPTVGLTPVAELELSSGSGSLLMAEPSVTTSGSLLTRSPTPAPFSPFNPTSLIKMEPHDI
Summary of the method: as §1

ELK4 = target: T9, ELK4 (Homo sapiens, UniProt P28324-2 1-405)
T9 sequence: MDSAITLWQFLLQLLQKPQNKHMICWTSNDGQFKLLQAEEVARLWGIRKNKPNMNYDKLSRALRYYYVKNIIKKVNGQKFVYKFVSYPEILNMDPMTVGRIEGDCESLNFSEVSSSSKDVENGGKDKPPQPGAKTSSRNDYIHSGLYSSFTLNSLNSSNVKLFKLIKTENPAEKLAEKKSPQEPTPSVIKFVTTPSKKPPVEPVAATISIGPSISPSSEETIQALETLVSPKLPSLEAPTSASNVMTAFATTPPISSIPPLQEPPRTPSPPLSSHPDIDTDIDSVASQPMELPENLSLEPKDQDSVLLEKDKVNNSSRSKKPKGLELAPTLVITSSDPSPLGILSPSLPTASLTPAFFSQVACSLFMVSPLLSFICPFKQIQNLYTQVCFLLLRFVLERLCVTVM
Summary of the method: as §1

ETV2 = target: T10, ETV2 (Homo sapiens, UniProt O00321 1-342)
T10 sequence: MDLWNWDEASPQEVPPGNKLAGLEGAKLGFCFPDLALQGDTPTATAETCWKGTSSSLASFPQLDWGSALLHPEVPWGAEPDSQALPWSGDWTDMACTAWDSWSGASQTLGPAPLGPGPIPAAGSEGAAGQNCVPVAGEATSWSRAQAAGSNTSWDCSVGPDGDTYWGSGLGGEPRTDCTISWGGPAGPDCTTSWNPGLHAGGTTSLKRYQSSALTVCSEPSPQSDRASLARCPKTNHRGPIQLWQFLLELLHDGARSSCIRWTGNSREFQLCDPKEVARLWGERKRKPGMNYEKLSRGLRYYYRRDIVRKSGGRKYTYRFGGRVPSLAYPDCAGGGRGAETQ
Summary of the method: as §1

ELF3 = target: T11, ELF3 (Homo sapiens, UniProt P78545 1-371)
T11 sequence: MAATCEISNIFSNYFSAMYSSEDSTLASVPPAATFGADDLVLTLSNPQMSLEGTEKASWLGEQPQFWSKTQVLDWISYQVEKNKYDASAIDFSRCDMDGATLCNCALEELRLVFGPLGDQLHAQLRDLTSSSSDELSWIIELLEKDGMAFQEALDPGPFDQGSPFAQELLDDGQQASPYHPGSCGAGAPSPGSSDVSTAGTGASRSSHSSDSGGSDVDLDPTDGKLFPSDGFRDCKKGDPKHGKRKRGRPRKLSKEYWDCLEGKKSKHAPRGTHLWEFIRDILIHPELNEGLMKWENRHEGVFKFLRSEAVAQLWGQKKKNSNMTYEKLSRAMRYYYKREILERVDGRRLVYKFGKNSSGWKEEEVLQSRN
Summary of the method: as §1

ETV1 = ETV1 (Homo sapiens, UniProt P50549 1-477)
Sequence of ETV1 (P50549 whole entry): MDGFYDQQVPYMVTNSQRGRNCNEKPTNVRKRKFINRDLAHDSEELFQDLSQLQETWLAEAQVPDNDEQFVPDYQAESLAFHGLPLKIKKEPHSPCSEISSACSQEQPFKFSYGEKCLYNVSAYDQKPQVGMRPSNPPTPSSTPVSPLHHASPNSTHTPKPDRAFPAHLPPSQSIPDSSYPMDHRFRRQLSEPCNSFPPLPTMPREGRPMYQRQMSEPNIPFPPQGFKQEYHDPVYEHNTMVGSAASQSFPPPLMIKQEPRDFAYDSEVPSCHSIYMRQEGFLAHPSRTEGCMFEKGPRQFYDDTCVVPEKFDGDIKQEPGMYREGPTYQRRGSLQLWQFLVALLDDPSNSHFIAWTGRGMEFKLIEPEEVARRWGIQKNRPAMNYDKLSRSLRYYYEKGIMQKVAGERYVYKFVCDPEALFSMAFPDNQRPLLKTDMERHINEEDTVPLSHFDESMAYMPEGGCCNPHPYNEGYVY
Summary of the method: as §1

Sequence	binding signal (FLI1)	binding signal (ELK1)	binding signal (GABPA)	binding signal (ERG)	binding signal (ELF1)	binding signal (EHF)	binding signal (SPI1)	binding signal (SPIB)	binding signal (ELK3)	binding signal (FEV)	binding signal (ETV5)	binding signal (SPIC)	binding signal (ELF4)	binding signal (ELK4)	binding signal (ETV2)	binding signal (ELF3)	binding signal (ETV1)
GTCCCT	1.15 fold enrichment (6-mer frequency, TF over GST control)	1.29 fold enrichment (6-mer frequency, TF over GST control)	1.2 fold enrichment (6-mer frequency, TF over GST control)	1.24 fold enrichment (6-mer frequency, TF over GST control)	1.28 fold enrichment (6-mer frequency, TF over GST control)	1.27 fold enrichment (6-mer frequency, TF over GST control)	1.38 fold enrichment (6-mer frequency, TF over GST control)	1.18 fold enrichment (6-mer frequency, TF over GST control)	1.16 fold enrichment (6-mer frequency, TF over GST control)	1.28 fold enrichment (6-mer frequency, TF over GST control)	1.18 fold enrichment (6-mer frequency, TF over GST control)	1.29 fold enrichment (6-mer frequency, TF over GST control)	1.31 fold enrichment (6-mer frequency, TF over GST control)	1.27 fold enrichment (6-mer frequency, TF over GST control)	1.22 fold enrichment (6-mer frequency, TF over GST control)	1.23 fold enrichment (6-mer frequency, TF over GST control)	1.26 fold enrichment (6-mer frequency, TF over GST control)
ACCCAC	1.28 fold enrichment (6-mer frequency, TF over GST control)	1.24 fold enrichment (6-mer frequency, TF over GST control)	1.35 fold enrichment (6-mer frequency, TF over GST control)	1.1 fold enrichment (6-mer frequency, TF over GST control)	1.13 fold enrichment (6-mer frequency, TF over GST control)	1.21 fold enrichment (6-mer frequency, TF over GST control)	1.18 fold enrichment (6-mer frequency, TF over GST control)	1.07 fold enrichment (6-mer frequency, TF over GST control)	1.24 fold enrichment (6-mer frequency, TF over GST control)	1.22 fold enrichment (6-mer frequency, TF over GST control)	1.15 fold enrichment (6-mer frequency, TF over GST control)	1.23 fold enrichment (6-mer frequency, TF over GST control)	1.23 fold enrichment (6-mer frequency, TF over GST control)	1.21 fold enrichment (6-mer frequency, TF over GST control)	1.19 fold enrichment (6-mer frequency, TF over GST control)	1.33 fold enrichment (6-mer frequency, TF over GST control)	1.17 fold enrichment (6-mer frequency, TF over GST control)
